Bioassay records from PubChem BioAssay.
Pf Dd2 inh: P. falciparum Dd2 growth inhibition | AID 1159554 | activity change, % at 10 µM | 94,000 compounds, 2.3% hits | SYBR Green, 72 h; stronger effect = lower value; in the data active = activity change below about -80%
C diff growth: blocks growth of Clostridium difficile; 86,000 compounds, 0.25% hits; growth activity, negative = inhibition, % at 16 µg/mL (by protocol); Clostridium difficile clinical isolate growth, OD600, 24 h; stronger effect = lower value;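 active = mean growth activity at or below -80% and every replicate also at or below -80%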
Hits are given with their value. Most compounds without a hit are left out; they make up all but 2.4% or so of the library.

`C[C@H](CO)N1C[C@H](C)[C@H](CN(C)Cc2ccc(Oc3ccccc3)cc2)Oc2ccc(NC(=O)CCCCCC(=O)Nc3ccccc3N)cc2CC1=O` gave Pf Dd2 inh -84 and C diff growth inactive.
`C/C=C/c1ccc2c(c1)[C@@H]1[C@@H](CCN1C(=O)c1cnccn1)[C@H](CO)N2` gave Pf Dd2 inh inactive and C diff growth inactive.
For CO[C@H]1CN(C)C(=O)c2ccc(NS(=O)(=O)CC(F)(F)F)cc2OC[C@H](C)N(C)C[C@@H]1C the results were Pf Dd2 inh -86.8 and C diff growth inactive.
Screening COc1ccc(NC(=O)N(C)C[C@H]2Oc3cc(-c4ccc(C)cc4)ccc3S(=O)(=O)N([C@H](C)CO)C[C@@H]2C)cc1 returned Pf Dd2 inh inactive and C diff growth inactive.
CC(C)NC(=O)Nc1cccc2c1O[C@@H](CN(C)CC1CCCCC1)[C@H](C)CN([C@@H](C)CO)C2=O was read as Pf Dd2 inh -81 and C diff growth inactive.
For C[C@@H]1CCCCO[C@@H](CN(C)S(=O)(=O)c2ccc(Cl)cc2)[C@@H](C)CN([C@@H](C)CO)C(=O)c2cc(NC(=O)Nc3ccc(C(F)(F)F)cc3)ccc2O1 the results were Pf Dd2 inh -83 and C diff growth inactive.
`CCC(=O)Nc1ccc2c(c1)C(=O)N(C)C[C@@H](OC)[C@@H](C)CN(C(=O)C1CCC1)[C@H](C)CO2` gave Pf Dd2 inh inactive and C diff growth inactive.
Screening COc1ccc(C#Cc2ccc3c(c2)O[C@@H](CN(C)C(=O)CN2CCOCC2)[C@@H](C)CN([C@H](C)CO)S3(=O)=O)cc1 returned Pf Dd2 inh inactive and C diff growth inactive.
COc1ccc(S(=O)(=O)Nc2ccc3c(c2)C(=O)N([C@@H](C)CO)C[C@H](C)[C@@H](CN(C)C(=O)c2ccccc2)OCCCC[C@@H](C)O3)cc1 was read as Pf Dd2 inh -89.2 and C diff growth inactive.
For OC[C@H]1[C@@H](c2ccccc2)C2(CN(Cc3nccs3)C2)N1Cc1ccncc1 the results were Pf Dd2 inh inactive and C diff growth inactive.
`COc1ccc2c3c(n(C)c2c1)[C@@H](CO)N(C(=O)C1CCC1)CC31CCN(C(=O)CN(C)C)CC1` gave Pf Dd2 inh inactive and C diff growth inactive.
For COc1ccc(S(=O)(=O)N(C)C[C@@H]2Oc3c(NC(=O)CCCCCC(=O)Nc4ccccc4N)cccc3C(=O)N([C@@H](C)CO)C[C@H]2C)cc1 the results were Pf Dd2 inh -82.6 and C diff growth inactive.
C[C@@H]1CCCCO[C@H](CN(C)S(=O)(=O)c2cn(C)cn2)[C@H](C)CN([C@@H](C)CO)C(=O)c2cc(NC(=O)Nc3ccc(F)cc3)ccc2O1 was read as Pf Dd2 inh inactive.
`COc1cccc(S(=O)(=O)N2CCC3(CC2)CN[C@@H](CO)c2[nH]c4cc(OC)ccc4c23)c1` gave Pf Dd2 inh -92 and C diff growth inactive.
`CN(C)CC#Cc1ccc([C@@H]2[C@H](CO)N3CCCCN(C(=O)CN(C)C)C[C@@H]23)cc1` gave Pf Dd2 inh inactive and C diff growth inactive.
C/C=C/c1ccc2c(c1)O[C@@H](CN(C)C(=O)Cc1ccncc1)[C@@H](C)CN([C@H](C)CO)S2(=O)=O was read as Pf Dd2 inh inactive and C diff growth inactive.
For C[C@@H]1CCCCO[C@@H](CN(C)Cc2ccc3c(c2)OCO3)[C@@H](C)CN([C@@H](C)CO)C(=O)c2cc(NC(=O)Nc3cccc4ccccc34)ccc2O1 the results were Pf Dd2 inh inactive.
`CC(C)CC#Cc1ccc2c(c1)O[C@@H](CN(C)Cc1cccc(F)c1)[C@H](C)CN([C@H](C)CO)S2(=O)=O` gave Pf Dd2 inh -92.0 and C diff growth inactive.
For C[C@H](CO)N1C[C@H](C)[C@H](CN(C)C(=O)Nc2cccc3ccccc23)Oc2ccc(NC(=O)CCN3CCOCC3)cc2CC1=O the results were Pf Dd2 inh inactive and C diff growth inactive.
For CN(C)CC(=O)N1[C@H](C(=O)NC2CCCC2)[C@@H](CO)[C@@H]2Cn3c(ccc(-c4ccc(F)cc4)c3=O)[C@@H]21 the results were Pf Dd2 inh inactive and C diff growth inactive.
O=C(Nc1ccccc1F)N[C@@H]1CC[C@@H](CCNS(=O)(=O)c2ccc(Cl)cc2)O[C@H]1CO was read as Pf Dd2 inh inactive.
`C[C@@H]1CCCCO[C@@H](CN(C)C(=O)Nc2cccc3ccccc23)[C@H](C)CN([C@H](C)CO)C(=O)c2cc(NC(=O)Cc3ccccc3)ccc2O1` gave Pf Dd2 inh -87 and C diff growth inactive.
COc1ccc(NC(=O)N(C)C[C@H]2Oc3cc(-c4ccc(C)cc4)ccc3S(=O)(=O)N([C@@H](C)CO)C[C@@H]2C)cc1 was read as Pf Dd2 inh inactive and C diff growth inactive.
For CN(C)CC(=O)N[C@H]1CC[C@H](CCNC(=O)Nc2ccc(C(F)(F)F)cc2)O[C@H]1CO the results were Pf Dd2 inh inactive and C diff growth -94.
COc1ccc(NC(=O)Nc2ccc3c(c2)C(=O)N([C@@H](C)CO)C[C@@H](C)[C@H](CN(C)S(=O)(=O)c2ccc(OC)cc2)OCCCC[C@@H](C)O3)cc1 was read as Pf Dd2 inh inactive and C diff growth inactive.
For C[C@@H]1CN([C@@H](C)CO)C(=O)c2cc(NC(=O)c3ccccc3)ccc2O[C@@H](C)CCCCO[C@@H]1CN(C)S(=O)(=O)c1ccccc1 the results were Pf Dd2 inh inactive.
Screening COc1ccc(-c2ccccc2[C@H]2[C@@H](C#N)N(C(=O)C3CCCC3)[C@@H]2CO)cc1 returned Pf Dd2 inh -98 and C diff growth inactive.
Screening Cc1ccc(S(=O)(=O)N(C)C[C@@H]2OCCCC[C@@H](C)Oc3ccc(NC(=O)c4ccccc4)cc3C(=O)N([C@H](C)CO)C[C@@H]2C)cc1 returned Pf Dd2 inh inactive.
COc1ccccc1-c1ccc2c(c1)O[C@@H](CN(C)C(=O)Nc1cccc(F)c1)[C@H](C)CN([C@@H](C)CO)S2(=O)=O was read as Pf Dd2 inh inactive and C diff growth inactive.
`C[C@H]1CN([C@@H](C)CO)C(=O)c2cccc(NC(=O)Nc3ccccc3)c2O[C@@H]1CN(C)Cc1ccc(-c2ccccc2)cc1` gave Pf Dd2 inh inactive and C diff growth inactive.
C[C@@H]1CN([C@H](C)CO)S(=O)(=O)c2ccc(-c3ccc(F)cc3)cc2O[C@@H]1CN(C)C(=O)C1CCC1 was read as Pf Dd2 inh inactive.
Screening CO[C@H]1CN(C)C(=O)c2ccc(NC(=O)C3CC3)cc2OC[C@@H](C)N(C(=O)C2CCCCC2)C[C@@H]1C returned Pf Dd2 inh inactive and C diff growth inactive.
For C[C@H](CO)N1C[C@H](C)[C@H](CN(C)CC2CC2)Oc2ccc(NC(=O)Nc3ccccc3)cc2CC1=O the results were Pf Dd2 inh -89 and C diff growth inactive.
Screening CN(C)C(=O)c1ccc(-c2ccc3c(c2)[C@H]2[C@H](CCN2C(=O)c2cnccn2)[C@@H](CO)N3)cc1 returned Pf Dd2 inh inactive and C diff growth inactive.
C[C@H](CO)N1C[C@H](C)[C@H](CN(C)CC2CC2)Oc2c(NC(=O)CCCCCC(=O)Nc3ccccc3N)cccc2C1=O was read as Pf Dd2 inh inactive and C diff growth inactive.
For C[C@H]1CN([C@@H](C)CO)C(=O)c2c(c3ccccc3n2C)-c2ccccc2CO[C@H]1CN(C)Cc1cccc(C(=O)O)c1 the results were Pf Dd2 inh inactive and C diff growth inactive.
`CC(=O)N(C)C[C@@H]1[C@@H](c2ccc(C3=CCCC3)cc2)[C@@H](CO)N1CC1CC1` gave Pf Dd2 inh inactive and C diff growth inactive.
`C[C@@H]1CN([C@H](C)CO)S(=O)(=O)c2ccc(C#CC3CC3)cc2O[C@@H]1CN(C)C(=O)Cc1ccncc1` gave Pf Dd2 inh inactive and C diff growth inactive.
Screening C/C=C/c1ccc2c(c1)O[C@H](CN(C)Cc1ccc(C(=O)O)cc1)[C@@H](C)CN([C@H](C)CO)S2(=O)=O returned Pf Dd2 inh -86 and C diff growth inactive.
Screening C[C@@H]1CN([C@H](C)CO)C(=O)c2cc(NC(=O)CCC(F)(F)F)ccc2O[C@@H](C)CCCCO[C@H]1CN(C)S(=O)(=O)c1ccc(Cl)cc1 returned Pf Dd2 inh inactive and C diff growth inactive.
Screening COc1ccc(CN2C[C@@H](C)[C@@H](OC)CN(C)C(=O)c3cc(NC(=O)c4nc5ccccc5s4)ccc3OC[C@@H]2C)cc1 returned Pf Dd2 inh inactive.
